Records with an inconclusive call do not appear. Activity calls are given as the source filed them. Calls come from the whole dose curve; as a rule, active = well fitted curve in the direction sought with a large enough effect; inconclusive = small, poorly fitted or top-dose-only effect, or another doubt; inactive = no such curve, though single readings can be large; an effect the other way counts as inactive or inconclusive.
Columns and labels:
[1] = target: Rap guanine nucleotide exchange factor 3 (Homo sapiens) (UniProt O95398); experiment: Confirmatory qHTS for antagonist of cAMP-regulated guanine nucleotide exchange factor 3 (EPAC1) (AID 1645880); note: nearly all actives have a fitted effect of over 55% in size; note: potency is the fitted concentration of half-maximal effect
Rap guanine nucleotide exchange factor 3 (Homo sapiens), sequence (O95398 whole entry, looked up): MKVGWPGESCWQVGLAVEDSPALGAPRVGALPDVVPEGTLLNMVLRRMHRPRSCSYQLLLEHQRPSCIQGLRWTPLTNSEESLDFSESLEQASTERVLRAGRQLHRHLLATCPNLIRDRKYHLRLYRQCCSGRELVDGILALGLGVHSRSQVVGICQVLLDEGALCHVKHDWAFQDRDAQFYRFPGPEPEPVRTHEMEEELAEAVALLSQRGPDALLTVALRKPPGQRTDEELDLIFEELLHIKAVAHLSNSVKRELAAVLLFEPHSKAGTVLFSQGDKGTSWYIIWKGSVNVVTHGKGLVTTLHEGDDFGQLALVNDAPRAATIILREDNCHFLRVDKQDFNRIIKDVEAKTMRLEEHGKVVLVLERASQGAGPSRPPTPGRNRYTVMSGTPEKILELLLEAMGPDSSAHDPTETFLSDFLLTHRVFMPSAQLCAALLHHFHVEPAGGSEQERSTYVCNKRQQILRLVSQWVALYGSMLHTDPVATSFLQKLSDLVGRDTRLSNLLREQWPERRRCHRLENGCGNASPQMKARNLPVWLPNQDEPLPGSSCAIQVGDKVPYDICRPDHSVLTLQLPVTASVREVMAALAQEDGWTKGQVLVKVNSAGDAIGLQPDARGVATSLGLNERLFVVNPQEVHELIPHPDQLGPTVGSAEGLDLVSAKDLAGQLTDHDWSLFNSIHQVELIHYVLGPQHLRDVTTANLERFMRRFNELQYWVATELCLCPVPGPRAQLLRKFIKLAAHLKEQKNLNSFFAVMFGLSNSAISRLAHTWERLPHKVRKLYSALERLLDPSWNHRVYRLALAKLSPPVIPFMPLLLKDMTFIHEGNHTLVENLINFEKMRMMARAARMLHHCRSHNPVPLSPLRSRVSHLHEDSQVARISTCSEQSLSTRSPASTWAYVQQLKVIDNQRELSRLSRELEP
Summary of the method: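 Released BODIPY-GDP fluoresces less than Rap1-bound BODIPY-GDP; the signal is followed at 480/540 nm at 5-min intervals over 30 min, after 5 min at room temperature. Reactions contain 100 nM EPAC1, 250 nM RAP1B-BODIPY-GDP and 50 uM GDP; results are normalized to ATA and DMSO.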

[2] = target: Rap guanine nucleotide exchange factor 3 (Homo sapiens) (UniProt O95398); experiment: Confirmatory qHTS for agonist of cAMP-regulated guanine nucleotide exchange factor 3 (EPAC1) (AID 1645881); note: nearly all actives have a fitted effect of over 75% in size; note: potency is the fitted concentration of half-maximal effect;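 for activation: EPAC1 catalysed release of BODIPY-GDP from Rap1B seen as fluorescence loss; 100% = effect of cAMP agonist control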
[3] = target: Rap guanine nucleotide exchange factor 4 (Homo sapiens) (UniProt Q8WZA2); experiment: Confirmatory qHTS for agonist of cAMP-regulated guanine nucleotide exchange factor 4 (EPAC2) (AID 1645884);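 note: nucleotide exchange releases bodipy-GDP from Rap1 and this lowers its fluorescence; nearly all actives have a fitted effect of over 65% in size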; note: potency is the fitted concentration of half-maximal effect; for activation: % is set by controls: 0 for no effect and ±100 for the full control effect
Rap guanine nucleotide exchange factor 4 (Homo sapiens), sequence (Q8WZA2 whole entry, looked up): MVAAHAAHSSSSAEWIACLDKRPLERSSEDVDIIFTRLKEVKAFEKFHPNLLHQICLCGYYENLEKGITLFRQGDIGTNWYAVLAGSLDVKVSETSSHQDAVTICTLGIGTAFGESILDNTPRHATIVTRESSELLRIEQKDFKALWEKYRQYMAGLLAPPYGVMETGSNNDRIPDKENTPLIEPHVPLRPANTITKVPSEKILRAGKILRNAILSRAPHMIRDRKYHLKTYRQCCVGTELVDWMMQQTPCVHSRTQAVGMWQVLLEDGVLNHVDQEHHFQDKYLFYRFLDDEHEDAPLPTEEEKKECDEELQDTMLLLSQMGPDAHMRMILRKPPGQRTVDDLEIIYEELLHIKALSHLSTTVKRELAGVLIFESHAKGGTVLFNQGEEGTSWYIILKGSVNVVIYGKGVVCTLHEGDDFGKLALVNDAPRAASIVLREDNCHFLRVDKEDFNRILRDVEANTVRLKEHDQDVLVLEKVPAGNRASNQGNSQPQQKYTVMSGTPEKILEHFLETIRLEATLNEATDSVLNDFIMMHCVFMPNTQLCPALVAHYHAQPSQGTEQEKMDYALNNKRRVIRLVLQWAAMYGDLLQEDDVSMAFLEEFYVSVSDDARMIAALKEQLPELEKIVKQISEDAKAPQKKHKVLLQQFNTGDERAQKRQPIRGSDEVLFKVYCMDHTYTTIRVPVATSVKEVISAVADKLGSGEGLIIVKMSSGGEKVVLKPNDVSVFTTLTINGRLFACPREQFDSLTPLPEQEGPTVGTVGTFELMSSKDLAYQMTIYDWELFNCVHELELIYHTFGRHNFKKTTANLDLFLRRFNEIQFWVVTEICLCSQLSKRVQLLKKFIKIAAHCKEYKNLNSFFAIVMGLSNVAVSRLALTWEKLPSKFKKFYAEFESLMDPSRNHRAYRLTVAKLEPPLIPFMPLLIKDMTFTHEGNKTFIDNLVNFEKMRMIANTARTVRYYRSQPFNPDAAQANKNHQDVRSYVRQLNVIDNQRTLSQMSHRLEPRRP

[4] = target: Rap guanine nucleotide exchange factor 4 (Homo sapiens) (UniProt Q8WZA2); experiment: Confirmatory qHTS for antagonist of cAMP-regulated guanine nucleotide exchange factor 4 (EPAC2) (AID 1645885); note: nearly all actives have a fitted effect of over 25% in size; for activity change, negative = inhibition: % is set by controls: 0 for no effect and ±100 for the full control effect
[5] = target: Rap guanine nucleotide exchange factor 3 (Homo sapiens) (UniProt O95398); experiment: Counterscreen qHTS for antagonist of cAMP-regulated guanine nucleotide exchange factor 3 (EPAC1) (AID 1645888); note: % of control where 0% means no effect
Summary of the method: (§1)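 Rap1B-BODIPY-GDP 250 nM + GDP 50 uM; cpds 7-pt, final 9.74 nM–152 uM (activator mode) or from 7.32 nM upwards (inhibitor mode); RT; FI 480/540 nm at 5 and 30 min, then ± cAMP, reread.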

[6] = target: Rap guanine nucleotide exchange factor 3 (Homo sapiens) (UniProt O95398); experiment: Counterscreen qHTS for agonist of cAMP-regulated guanine nucleotide exchange factor 3 (EPAC1) (AID 1645889); note: nearly all actives have a fitted effect of over 40% in size; note: potency is the fitted concentration of half-maximal effect; for activation: % of control where 0% means no effect
Summary of the method: as §1

[7] = qHTS for Inhibitors of the vitamin D receptor (VDR): Hit Validation using a Texas Red Assay (AID 602201); note: % is set by controls: 0 for no effect and ±100 for the full control effect
Summary of the method: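 After a 2-hour room-temperature incubation, polarization of Texas-Red emission was read (Ex 595 nm/Em 615 nm). Final mix contained 7 nM Texas Red, 1.5 uM VDR-LBD and LG19078.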

O=C(O)CC1OCC=C2CN3CCC45C6=CC(=O)C(=O)C([N+](=O)[O-])=C6NC4C1C2CC35 (stereo not drawn)
inactive: Potency [1] | Potency [2] | Potency [3] | Potency [4] | outcome [5] | Potency [6]

O=C1NC(=S)N(c2ccccc2)C(=O)/C1=C/c1ccco1
active: Potency [1] 9.53 µM
inactive: Potency [2] | Potency [3] | Potency [4] | outcome [5] | Potency [6]

CC(Cc1ccc(O)cc1)NCC(O)c1ccc(O)c(O)c1 (stereo not drawn)
inactive: Potency [2] | activation [3] -2.87% [at 17.1 µM, percent relative to cAMP agonist control] | activity change, negative = inhibition [4] -0.704% [at 12.7 µM] | activity change, negative = inhibition [5] 6.78% [at 30.8 µM]
active: Potency [1] 22.4 µM

CCN1/C(=C/C=C/C2=[N+](CC)c3ccccc3C2(C)C)C(C)(C)c2ccccc21
inactive: Potency [1] | Potency [4] | outcome [5]
active: Potency [2] 56.2 µM | Potency [3] 100 µM | Potency [6] 10 µM

COC(=O)C1=C(c2ccc3ccccc3c2)C[C@@H]2CC[C@H]1N2C(=O)NC1CC1
inactive: Potency [1] | Potency [2] | Potency [3] | Potency [4] | outcome [5] | Potency [6]

COc1ccc(N=Cc2c(O)n(Cc3ccccc3)c(=S)[nH]c2=O)c(OC)c1
active: Potency [2] 79.4 µM | Potency [3] 100 µM
inactive: Potency [1] | Potency [4] | outcome [5] | Potency [6]

CCN(CC)c1ccc(N=Cc2c(O)n(CCC3=CCCCC3)c(=O)[nH]c2=O)cc1
active: Potency [1] 75.7 µM
inactive: Potency [2] | Potency [3] | Potency [4] | outcome [5] | Potency [6]

O=C1NCN(c2ccccc2)C12CCN(C(c1cc3ccccc3o1)c1nnnn1C1CCCC1)CC2 (stereo not drawn)
inactive: Potency [1] | Potency [2] | activation [3] 13.1% [at 17.1 µM, percent relative to cAMP agonist control] | activity change, negative = inhibition [4] -12.5% [at 12.7 µM] | activity change, negative = inhibition [5] -0.487% [at 30.8 µM]

CCN1C(=O)C(=C/C=C/c2ccco2)C(=O)N(CC)C1=S
inactive: Potency [1] | Potency [2] | Potency [3] | Potency [4] | outcome [5]

Cc1c(NS(=O)(=O)c2ccccc2)ccc([N+](=O)[O-])c1Cl
inactive: Potency [1] | Potency [2] | Potency [3] | Potency [4] | outcome [5]

COc1ccc(OCC(=O)N2CCN(CC3CC4C=CC3C4)CC2)cc1 (stereo not drawn)
inactive: Potency [1] | Potency [2] | activation [3] 6.59% [at 17.1 µM, percent relative to cAMP agonist control] | activity change, negative = inhibition [4] 6.27% [at 12.7 µM] | activity change, negative = inhibition [5] -7.66% [at 30.8 µM]

CN1C(=O)/C(=C/c2cccn2-c2ccc3ccccc3c2)C(=O)NC1=S
active: Potency [1] 33.8 µM
inactive: Potency [2] | Potency [3] | Potency [4] | outcome [5]

O=C1NC(=S)NC(=O)C1=Cc1cccn1-c1ccc(O)cc1
active: Potency [1] 3.55 µM
inactive: Potency [7] | Potency [2] | activation [3] 2.5% [at 17.1 µM, percent relative to cAMP agonist control] | activity change, negative = inhibition [4] -7.44% [at 12.7 µM] | activity change, negative = inhibition [5] -4.08% [at 30.8 µM]

O=C1NC(=O)N(Cc2ccco2)C(=O)/C1=C/C=C/c1ccco1
inactive: Potency [1] | Potency [2] | activation [3] 0.0468% [at 17.1 µM, percent relative to cAMP agonist control] | activity change, negative = inhibition [4] 0.223% [at 12.7 µM] | activity change, negative = inhibition [5] -7.48% [at 30.8 µM] | activation [6] -8.64% [at 30.8 µM]
